Test results as given in the supplement of paper PMC4840960.
Where a name gives a salt, the structure may show the parent alone.

Each molecule was assayed on E18 rat cortical neuron-glia co-culture (assay: fiber score / MBP score (myelination specific beyond OL differentiation) (ratio); higher = more myelination-specific MBP alignment). Details: 1 µM; treatment time: 8 days (DIV5-DIV13).
Method in brief: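 The measure is the ratio of fiber score to MBP score, where fiber score is continuous MBP fiber length per Olig2+ nucleus and MBP score is thresholded MBP area × intensity per Olig2+ nucleus. Primary E18 rat cortical co-cultures received library compounds at 1 or 5 µM in myelination medium from DIV5 to DIV13, then were fixed in 4 % paraformaldehyde and stained for MBP, Olig2 and DAPI before analysis of four 10X fields per well in duplicate wells.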
For `NC(=O)c1cccnc1` [Niacinamide], the “fiber score / MBP score” value was 0.96.
For `CCOC(=O)C1=C(C)NC(C)=C(C(=O)OC)C1c1cccc([N+](=O)[O-])c1` (stereo not drawn) [Nitrendipine], the “fiber score / MBP score” value was 0.92.
With `CC(C)NCC(O)COc1ccc(CCOCC2CC2)cc1` (stereo not drawn) [Betaxolol] the “fiber score / MBP score” value was 0.636.
`CNNCc1ccc(C(=O)NC(C)C)cc1` [Procarbazine] was tested, and the “fiber score / MBP score” value was 0.937.
For `NC(=O)N1c2ccccc2CC(=O)c2ccccc21` [Oxcarbazepine], the “fiber score / MBP score” value was 1.02.
For `CC1CNc2c(cccc2S(=O)(=O)N[C@@H](CCCNC(=N)N)C(=O)N2CC[C@@H](C)C[C@@H]2C(=O)O)C1` (stereo partly drawn) [Argatroban], the “fiber score / MBP score” value was 0.647.
For `C=C1/C(=C\C=C2/CCC[C@]3(C)[C@@H]([C@H](C)/C=C/[C@@H](O)C4CC4)CC[C@@H]23)C[C@@H](O)C[C@@H]1O` [Calcipotriene], the “fiber score / MBP score” value was 0.711.
With `CC(C)(C#N)c1cc(Cn2cncn2)cc(C(C)(C)C#N)c1` [Anastrozole] the “fiber score / MBP score” value was 0.803.
For `CC(C)[C@H]1CC[C@H](C(=O)N[C@H](Cc2ccccc2)C(=O)O)CC1` [Nateglinide], the “fiber score / MBP score” value was 0.796.
With `C[C@]12CC[C@@H]3c4ccc(OS(=O)(=O)O)cc4CC[C@H]3[C@@H]1CCC2=O` [Estrone sulfate] the “fiber score / MBP score” value was 1.04.
With `CC(C)(C)NC[C@H](O)COc1nsnc1N1CCOCC1` [Timolol] the “fiber score / MBP score” value was 0.869.
In the case of `COc1cc(C[C@@H](CO)[C@H](CO)Cc2ccc(O)c(OC)c2)ccc1O` [Secoisolariciresinol], the “fiber score / MBP score” value was 0.879.
`CN1CCN(CC/C=C2/c3ccccc3Sc3ccc(S(=O)(=O)N(C)C)cc32)CC1` [Thiothixene] was tested, and the “fiber score / MBP score” value was 0.826.
